Results filed as inconclusive are left out. Calls of active or inactive are those of the source. Calls follow the shape of the dose curve; as a rule, active = well fitted curve in the direction sought with a large enough effect; inconclusive = small, poorly fitted or top-dose-only effect, or another doubt; inactive = no such curve, though single readings can be large or run the other way.

The assay in a line: qHTS of small molecules that selectively kill Giardia lamblia: GS isolate Assay for SAR. To be noted: Giardia lamblia GS isolate viability; series mostly up to 38.3 µM; activity change, negative = inhibition: at the top concentration. The text has this: Giardia lamblia is a human pathogen afflicting impoverished nations, and the most common cause of outbreaks of diarrhea in the United States. Giardia has been classified by the CDC as a category B bioterrorism organism. The favored anti giardiasis drugs in the US are metronidazole or tinidazole, compounds that have undesirable side effects. Moreover, increasing resistance to these drug regimens and recurrence remains a concern. It is thus clear that alternative drug treatments are needed.
In collaboration with the University of Maryland (College Park), a bioluminescence Giardia viability assay based on the trophozoites' ATP content was developed. This assay is suitable for high throughput screening, and miniaturized the assay for compound screening in 1536-well plates. The Molecular Libraries Small Molecule Repository (MLSMR) was screened against this assay to find compounds that selectively kill Giardia trophozoites (AID 540267). Selected compounds were re-acquired to confirm their trophozoite toxicity activity (AID 588397) and lead chemotypes were identified for medicinal chemistry optimization. The data herein is the result of the first round of SAR for this project. Decrease in luminescence signal indicative of tropozoite growth inhibition (inhibitors) is the desired outcome for this assay.
NIH Chemical Genomics Center [NCGC]
NIH Molecular Libraries Probe Centers Network [MLPCN]
Assay Submitter (PI): Osnat Herzberg, University of Maryland, College Park, MD.
Giardia assay media was dispensed to an assay plate at 2 ul / well volume. Twenty-three nanoliter / well compounds were pinned into the plates using the Kalypsys robotic system. Giardia trophozoites were dispensed into the well at a concentration of 100 cells / well and incubated anaerobically at 37C for 48 hours. After compound incubation, 4 ul/ well ATPLite 1-Step luminescence assay detection reagent was and the plates were incubated at room temperature. After 30 min of incubation with the detection reagent, luminescence signal was obtained using the PerkinElmer ViewLux plate reader. Data was then processed and normalized to both positive and negative controls. Biosafety level 2 laboratory practices were observed throughout the duration of this screen.
As to `COc1ccnc(NC(=S)N2CCN(c3ccc(Cl)cc3Cl)CC2)c1`, the “activity change, negative = inhibition” value was -24.1% (inactive).

For the compound `Cc1cc(C)nc(NC(=S)N2CC3CN(c4ccc(Cl)cc4C(F)(F)F)CC3C2)c1` (stereo unspecified), the “activity change, negative = inhibition” value was -26.8% (inactive).

As to `CSC(Cc1ccc(Cl)cc1)C(=O)Nc1ccc(Cl)cc1C(=O)O` (stereo unspecified), the “activity change, negative = inhibition” value was -22.2% (inactive).

As for `Cc1ccnc(NC(=S)N2CCN(c3cccc(C(F)(F)F)c3)CC2)c1`, the “activity change, negative = inhibition” value is -32.4% [at 37.9 µM] (inactive).

Consider `Cc1ccnc(NC(=S)N2CC3CN(c4ncc(C(F)(F)F)cc4Cl)CC3C2)c1` (stereo unspecified), for which the “activity change, negative = inhibition” value is -29.8% (inactive).

For `Cc1ccnc(N=C(N)N2CCN(c3cccc(C(F)(F)F)c3)CC2)c1`, the “activity change, negative = inhibition” value is -7.19% [at 37.9 µM] (inactive).

Regarding `COc1ccnc(NC(=S)N2CCN(c3ncc(C(F)(F)F)cc3Cl)CC2)c1`, the “activity change, negative = inhibition” value was 15.5% [at 37.9 µM] (inactive).

In the case of `Cc1cc(C)nc(NC(=S)N2CCN(c3ccc([N+](=O)[O-])cc3Cl)CC2)c1`, the “activity change, negative = inhibition” value is -33.6% (inactive).

As to `Cc1ccnc(NC(=S)N2CC3CN(c4cccc(C(F)(F)F)c4)CC3C2)c1` (stereo unspecified), the “activity change, negative = inhibition” value was 17.6% (inactive).

For the compound `FC(F)(F)c1cc(N2CCN(C(=S)Nc3cc(Cl)ccn3)CC2)cc(C(F)(F)F)c1`, the “activity change, negative = inhibition” value was 7.15% (inactive).

Turning to `Cc1ccnc(NC(=S)N2CCCN(c3cccc(C(F)(F)F)c3)CC2)c1`, the “activity change, negative = inhibition” value is -22.1% (inactive).

Turning to `COc1cccc(NC(=S)N2CCN(c3cc(Cl)cc(Cl)c3)CC2)n1`, the “activity change, negative = inhibition” value was 11.5% (inactive).

`COc1ccnc(NC(=S)N2CCN(c3cccc(Cl)c3Cl)CC2)c1`: the “activity change, negative = inhibition” value is -19.6% (inactive).

With `FC(F)(F)c1cccc(N2CCN(C(=S)Nc3nccc4ccccc34)CC2)c1`, the compound was called inactive.

As to `COc1cccc(NC(=S)N2CCN(c3ccc(Cl)c(Cl)c3)CC2)n1`, the “activity change, negative = inhibition” value is 14.5% (inactive).

`Cc1nc(CN(C)c2ncnc3ccc(-c4ccc5[nH]ncc5c4)cc23)cs1`: the “activity change, negative = inhibition” value is -56.4% (inactive).

For `S=C(Nc1cc(Cl)ccn1)N1CCN(c2cccc(Cl)c2Cl)CC1`, the “activity change, negative = inhibition” value was 17% (inactive).

Take `Cc1cc(C)nc(NC(=S)N2CCN(c3ncccc3C#N)CC2)c1`: the “activity change, negative = inhibition” value was 6.52% (inactive).

In the case of `CC(Cc1ccccc1)C(=O)Nc1ccc(Cl)cc1C(=O)O` (stereo unspecified), the “activity change, negative = inhibition” value was -4.47% (inactive).

Regarding `Cc1cc(C)nc(NC(=S)N2CCN(c3ccc(Cl)cc3Cl)CC2)c1`, the “activity change, negative = inhibition” value was -6.72% [at 37.9 µM] (inactive).

Turning to `Cc1cc(C)nc(NC(=S)N2CCN(c3ccc(Cl)c(Cl)c3)CC2)c1`, the “activity change, negative = inhibition” value was -30.3% (inactive).

In the case of `Cc1ccnc(NC(=S)N2CCCc3ccc(C(F)(F)F)cc32)c1`, the “activity change, negative = inhibition” value was 25.8% [at 37.9 µM] (inactive).

Regarding `Cc1cc(C)nc(NC(=S)N2CCN(c3ccc(Cl)cc3C(F)(F)F)CC2)c1`, the “activity change, negative = inhibition” value is -7.54% [at 37.9 µM] (inactive).

For the compound `Cc1ccnc(NC(=S)Nc2cccc(C(F)(F)F)c2)c1`, the “activity change, negative = inhibition” value is 12.3% (inactive).

With `Cc1ccnc(NC(=S)N[C@@H]2CCN(c3cccc(C(F)(F)F)c3)C2)c1`, the “activity change, negative = inhibition” value was 23% (inactive).

Regarding `FC(F)(F)c1cccc(N2CCN(C(=S)Nc3cc(C(F)(F)F)ccn3)CC2)c1`, the “activity change, negative = inhibition” value was 20.9% (inactive).

The values above are taken from PubChem BioAssay AID720676 (National Center for Advancing Translational Sciences (NCATS), 2013).
